Experimental data: ChEMBL document CHEMBL2218924, “A broad activity screen in support of a chemogenomic map for kinase signalling research and drug discovery” (Biochem J, 2013); call rule not given here

Key:
[1] = target: T1, Ephrin type-A receptor 3 (Homo sapiens) (UniProt P29320); settings: at 10 µM
T1 sequence (whole entry): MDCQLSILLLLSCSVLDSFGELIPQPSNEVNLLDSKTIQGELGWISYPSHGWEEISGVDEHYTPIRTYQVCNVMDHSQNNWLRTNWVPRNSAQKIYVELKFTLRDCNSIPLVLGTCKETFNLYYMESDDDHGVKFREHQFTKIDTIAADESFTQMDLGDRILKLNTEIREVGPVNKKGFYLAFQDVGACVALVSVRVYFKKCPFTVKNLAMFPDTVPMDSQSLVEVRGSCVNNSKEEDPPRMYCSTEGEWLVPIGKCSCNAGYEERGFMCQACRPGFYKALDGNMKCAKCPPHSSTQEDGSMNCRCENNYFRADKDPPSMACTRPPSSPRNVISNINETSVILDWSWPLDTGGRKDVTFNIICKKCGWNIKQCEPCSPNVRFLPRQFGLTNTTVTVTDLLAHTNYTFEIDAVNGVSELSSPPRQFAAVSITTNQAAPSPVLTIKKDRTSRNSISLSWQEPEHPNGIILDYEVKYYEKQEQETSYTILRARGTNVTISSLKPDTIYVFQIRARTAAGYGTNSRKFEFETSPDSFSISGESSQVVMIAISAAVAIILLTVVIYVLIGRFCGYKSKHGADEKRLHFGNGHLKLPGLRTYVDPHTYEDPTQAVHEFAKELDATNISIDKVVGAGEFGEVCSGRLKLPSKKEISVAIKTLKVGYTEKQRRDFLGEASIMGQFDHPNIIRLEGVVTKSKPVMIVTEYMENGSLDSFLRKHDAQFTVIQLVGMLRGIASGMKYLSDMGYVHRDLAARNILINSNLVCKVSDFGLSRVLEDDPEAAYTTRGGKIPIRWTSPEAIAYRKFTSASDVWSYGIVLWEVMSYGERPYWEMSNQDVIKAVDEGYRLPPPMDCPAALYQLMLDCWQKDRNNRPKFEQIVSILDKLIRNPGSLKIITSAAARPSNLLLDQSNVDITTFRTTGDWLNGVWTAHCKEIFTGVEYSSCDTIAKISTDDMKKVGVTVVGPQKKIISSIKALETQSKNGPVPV

[2] = target: Ephrin type-A receptor 4 (Homo sapiens) (UniProt P54764); settings: at 10 µM
Ephrin type-A receptor 4 (Homo sapiens), sequence (P54764 whole entry): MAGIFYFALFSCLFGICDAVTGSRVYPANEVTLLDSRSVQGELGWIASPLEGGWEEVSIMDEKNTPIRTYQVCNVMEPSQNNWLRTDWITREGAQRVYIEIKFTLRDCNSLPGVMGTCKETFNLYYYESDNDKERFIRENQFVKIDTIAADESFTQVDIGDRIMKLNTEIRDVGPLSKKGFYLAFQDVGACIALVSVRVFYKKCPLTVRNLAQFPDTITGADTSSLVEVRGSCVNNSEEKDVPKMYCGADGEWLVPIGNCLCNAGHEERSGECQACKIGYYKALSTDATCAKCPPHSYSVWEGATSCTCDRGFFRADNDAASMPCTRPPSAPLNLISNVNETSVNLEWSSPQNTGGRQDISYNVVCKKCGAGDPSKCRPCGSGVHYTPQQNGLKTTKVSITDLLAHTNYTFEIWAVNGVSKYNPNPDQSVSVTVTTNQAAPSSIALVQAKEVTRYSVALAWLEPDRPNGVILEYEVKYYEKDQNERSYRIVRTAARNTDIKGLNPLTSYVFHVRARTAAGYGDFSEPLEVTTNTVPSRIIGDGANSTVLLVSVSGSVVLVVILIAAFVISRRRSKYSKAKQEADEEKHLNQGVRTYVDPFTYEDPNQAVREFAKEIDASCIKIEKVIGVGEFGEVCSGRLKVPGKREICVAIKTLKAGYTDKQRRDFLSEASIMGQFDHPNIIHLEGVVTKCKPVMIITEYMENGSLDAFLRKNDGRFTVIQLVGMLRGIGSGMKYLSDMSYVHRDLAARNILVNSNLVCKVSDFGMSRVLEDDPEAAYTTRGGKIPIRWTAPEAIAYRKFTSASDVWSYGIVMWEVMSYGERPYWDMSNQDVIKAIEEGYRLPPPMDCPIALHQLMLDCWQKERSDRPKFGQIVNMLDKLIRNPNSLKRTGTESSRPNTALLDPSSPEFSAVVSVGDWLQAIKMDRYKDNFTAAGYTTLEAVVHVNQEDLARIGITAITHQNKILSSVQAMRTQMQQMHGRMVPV

[3] = target: Ephrin type-A receptor 7 (Homo sapiens) (UniProt Q15375); settings: at 1 µM
Ephrin type-A receptor 7 (Homo sapiens), sequence (Q15375 28-998 limits assumed): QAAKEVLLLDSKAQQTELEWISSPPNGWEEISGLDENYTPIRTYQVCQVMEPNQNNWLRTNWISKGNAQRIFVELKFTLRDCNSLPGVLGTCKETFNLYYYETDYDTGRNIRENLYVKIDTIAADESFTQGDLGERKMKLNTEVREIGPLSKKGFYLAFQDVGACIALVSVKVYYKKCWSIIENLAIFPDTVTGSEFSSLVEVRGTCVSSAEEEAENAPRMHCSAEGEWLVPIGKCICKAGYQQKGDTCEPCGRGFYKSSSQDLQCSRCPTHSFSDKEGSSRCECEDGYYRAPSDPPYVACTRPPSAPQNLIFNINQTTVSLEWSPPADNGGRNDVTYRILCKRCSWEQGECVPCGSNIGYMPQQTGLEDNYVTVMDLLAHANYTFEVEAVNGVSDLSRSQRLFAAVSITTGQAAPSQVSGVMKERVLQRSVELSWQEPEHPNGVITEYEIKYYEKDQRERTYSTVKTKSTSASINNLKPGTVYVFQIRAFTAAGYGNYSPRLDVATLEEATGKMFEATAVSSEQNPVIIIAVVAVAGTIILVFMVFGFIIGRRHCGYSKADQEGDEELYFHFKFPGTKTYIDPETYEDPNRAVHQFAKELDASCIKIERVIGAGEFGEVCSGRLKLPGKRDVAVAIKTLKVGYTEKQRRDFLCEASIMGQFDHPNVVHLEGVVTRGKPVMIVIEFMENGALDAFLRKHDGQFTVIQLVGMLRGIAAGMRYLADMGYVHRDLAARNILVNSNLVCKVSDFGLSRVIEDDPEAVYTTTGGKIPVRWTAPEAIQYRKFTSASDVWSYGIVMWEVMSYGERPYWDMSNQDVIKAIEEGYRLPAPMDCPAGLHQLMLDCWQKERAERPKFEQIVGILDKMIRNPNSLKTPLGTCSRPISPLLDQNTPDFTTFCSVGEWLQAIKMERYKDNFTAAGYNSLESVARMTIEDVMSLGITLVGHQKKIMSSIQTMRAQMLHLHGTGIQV

[4] = target: Ephrin type-A receptor 7 (Homo sapiens) (UniProt Q15375); settings: at 10 µM
[5] = target: T2, Ephrin type-A receptor 8 (Homo sapiens) (UniProt P29322); settings: at 1 µM
T2 sequence (whole entry): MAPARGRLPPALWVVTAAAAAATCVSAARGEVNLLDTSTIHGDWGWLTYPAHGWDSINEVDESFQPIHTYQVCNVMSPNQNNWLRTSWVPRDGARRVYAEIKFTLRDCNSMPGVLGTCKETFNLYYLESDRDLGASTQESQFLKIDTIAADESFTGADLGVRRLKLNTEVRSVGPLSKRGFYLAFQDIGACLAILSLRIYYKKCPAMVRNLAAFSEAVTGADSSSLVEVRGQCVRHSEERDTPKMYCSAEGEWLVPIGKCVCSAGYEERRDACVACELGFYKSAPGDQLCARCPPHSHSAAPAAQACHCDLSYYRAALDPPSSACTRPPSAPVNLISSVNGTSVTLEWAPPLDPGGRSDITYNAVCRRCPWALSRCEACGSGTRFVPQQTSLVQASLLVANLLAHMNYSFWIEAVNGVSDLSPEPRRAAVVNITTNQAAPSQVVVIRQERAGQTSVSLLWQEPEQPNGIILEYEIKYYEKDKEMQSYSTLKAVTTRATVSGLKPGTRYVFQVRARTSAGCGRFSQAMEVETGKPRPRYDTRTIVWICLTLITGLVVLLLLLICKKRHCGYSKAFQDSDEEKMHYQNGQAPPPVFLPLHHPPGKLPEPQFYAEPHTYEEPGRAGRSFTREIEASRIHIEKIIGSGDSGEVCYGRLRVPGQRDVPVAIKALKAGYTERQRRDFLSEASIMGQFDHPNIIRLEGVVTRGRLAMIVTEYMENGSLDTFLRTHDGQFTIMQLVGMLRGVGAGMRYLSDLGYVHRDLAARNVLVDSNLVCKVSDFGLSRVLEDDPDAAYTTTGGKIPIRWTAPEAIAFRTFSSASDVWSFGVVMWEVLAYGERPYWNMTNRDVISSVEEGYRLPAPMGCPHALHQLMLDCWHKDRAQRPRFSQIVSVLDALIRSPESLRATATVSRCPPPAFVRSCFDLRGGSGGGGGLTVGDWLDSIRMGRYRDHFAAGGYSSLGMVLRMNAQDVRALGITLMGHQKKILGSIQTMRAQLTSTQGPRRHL

[6] = target: T2, Ephrin type-A receptor 8 (Homo sapiens); settings: at 10 µM
[7] = target: T3, Ephrin type-B receptor 1 (Homo sapiens) (UniProt P54762); settings: at 1 µM
T3 sequence (whole entry): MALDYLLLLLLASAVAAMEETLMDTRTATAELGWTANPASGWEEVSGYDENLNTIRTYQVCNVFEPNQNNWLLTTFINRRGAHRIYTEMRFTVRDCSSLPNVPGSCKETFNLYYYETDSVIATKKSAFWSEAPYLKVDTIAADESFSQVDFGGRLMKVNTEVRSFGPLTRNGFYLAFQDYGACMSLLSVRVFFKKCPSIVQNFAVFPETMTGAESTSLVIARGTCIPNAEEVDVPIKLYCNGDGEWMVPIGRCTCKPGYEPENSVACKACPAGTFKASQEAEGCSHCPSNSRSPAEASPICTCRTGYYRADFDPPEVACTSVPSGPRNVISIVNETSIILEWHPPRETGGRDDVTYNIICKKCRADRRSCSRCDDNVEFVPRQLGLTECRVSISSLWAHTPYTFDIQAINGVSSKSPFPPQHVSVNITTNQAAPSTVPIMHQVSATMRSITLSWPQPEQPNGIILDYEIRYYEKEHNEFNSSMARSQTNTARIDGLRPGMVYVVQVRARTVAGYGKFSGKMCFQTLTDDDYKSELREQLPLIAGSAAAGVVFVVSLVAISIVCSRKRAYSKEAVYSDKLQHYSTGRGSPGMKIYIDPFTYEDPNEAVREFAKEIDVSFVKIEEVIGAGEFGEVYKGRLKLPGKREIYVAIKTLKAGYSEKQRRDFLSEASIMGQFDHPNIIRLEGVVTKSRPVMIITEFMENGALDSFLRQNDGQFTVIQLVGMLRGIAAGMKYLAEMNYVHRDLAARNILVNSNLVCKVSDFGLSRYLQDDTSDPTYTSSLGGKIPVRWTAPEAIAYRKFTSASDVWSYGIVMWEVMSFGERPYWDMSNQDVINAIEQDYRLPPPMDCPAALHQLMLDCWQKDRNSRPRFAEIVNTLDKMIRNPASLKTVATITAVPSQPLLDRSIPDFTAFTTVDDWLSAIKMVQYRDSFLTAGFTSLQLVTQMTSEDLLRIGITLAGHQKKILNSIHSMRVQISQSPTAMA

[8] = target: T3, Ephrin type-B receptor 1 (Homo sapiens); settings: at 10 µM
[9] = target: T4, Ephrin type-B receptor 3 (Homo sapiens) (UniProt P54753); settings: at 1 µM
T4 sequence (whole entry): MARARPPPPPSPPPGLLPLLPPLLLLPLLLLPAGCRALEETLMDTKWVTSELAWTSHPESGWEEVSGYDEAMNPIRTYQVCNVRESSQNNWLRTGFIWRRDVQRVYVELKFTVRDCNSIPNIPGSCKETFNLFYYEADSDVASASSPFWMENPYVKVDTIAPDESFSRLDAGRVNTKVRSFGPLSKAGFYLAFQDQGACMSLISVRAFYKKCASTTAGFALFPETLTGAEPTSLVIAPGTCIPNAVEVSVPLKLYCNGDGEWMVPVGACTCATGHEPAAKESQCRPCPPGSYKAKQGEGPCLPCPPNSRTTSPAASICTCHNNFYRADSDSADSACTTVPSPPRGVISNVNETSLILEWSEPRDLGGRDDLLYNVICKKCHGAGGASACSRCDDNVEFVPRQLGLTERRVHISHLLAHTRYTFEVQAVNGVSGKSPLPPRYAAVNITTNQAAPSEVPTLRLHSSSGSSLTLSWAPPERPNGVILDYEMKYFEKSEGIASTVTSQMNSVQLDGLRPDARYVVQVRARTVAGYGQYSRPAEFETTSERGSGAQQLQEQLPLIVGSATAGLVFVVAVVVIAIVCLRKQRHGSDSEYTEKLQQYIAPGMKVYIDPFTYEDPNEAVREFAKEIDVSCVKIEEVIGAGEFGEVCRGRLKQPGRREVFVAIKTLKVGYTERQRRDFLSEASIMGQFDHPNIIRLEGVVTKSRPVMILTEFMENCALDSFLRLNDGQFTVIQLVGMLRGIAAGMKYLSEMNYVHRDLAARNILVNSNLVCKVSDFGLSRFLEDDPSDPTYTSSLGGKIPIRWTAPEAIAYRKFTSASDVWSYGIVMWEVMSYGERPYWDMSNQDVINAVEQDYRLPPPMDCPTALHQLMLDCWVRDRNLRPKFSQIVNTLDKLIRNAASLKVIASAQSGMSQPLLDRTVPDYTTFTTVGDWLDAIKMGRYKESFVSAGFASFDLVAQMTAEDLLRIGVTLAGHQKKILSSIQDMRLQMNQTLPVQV

[10] = target: T4, Ephrin type-B receptor 3 (Homo sapiens); settings: at 10 µM
[11] = target: T5, Ephrin type-B receptor 4 (Homo sapiens) (UniProt P54760); settings: at 1 µM
T5 sequence (whole entry): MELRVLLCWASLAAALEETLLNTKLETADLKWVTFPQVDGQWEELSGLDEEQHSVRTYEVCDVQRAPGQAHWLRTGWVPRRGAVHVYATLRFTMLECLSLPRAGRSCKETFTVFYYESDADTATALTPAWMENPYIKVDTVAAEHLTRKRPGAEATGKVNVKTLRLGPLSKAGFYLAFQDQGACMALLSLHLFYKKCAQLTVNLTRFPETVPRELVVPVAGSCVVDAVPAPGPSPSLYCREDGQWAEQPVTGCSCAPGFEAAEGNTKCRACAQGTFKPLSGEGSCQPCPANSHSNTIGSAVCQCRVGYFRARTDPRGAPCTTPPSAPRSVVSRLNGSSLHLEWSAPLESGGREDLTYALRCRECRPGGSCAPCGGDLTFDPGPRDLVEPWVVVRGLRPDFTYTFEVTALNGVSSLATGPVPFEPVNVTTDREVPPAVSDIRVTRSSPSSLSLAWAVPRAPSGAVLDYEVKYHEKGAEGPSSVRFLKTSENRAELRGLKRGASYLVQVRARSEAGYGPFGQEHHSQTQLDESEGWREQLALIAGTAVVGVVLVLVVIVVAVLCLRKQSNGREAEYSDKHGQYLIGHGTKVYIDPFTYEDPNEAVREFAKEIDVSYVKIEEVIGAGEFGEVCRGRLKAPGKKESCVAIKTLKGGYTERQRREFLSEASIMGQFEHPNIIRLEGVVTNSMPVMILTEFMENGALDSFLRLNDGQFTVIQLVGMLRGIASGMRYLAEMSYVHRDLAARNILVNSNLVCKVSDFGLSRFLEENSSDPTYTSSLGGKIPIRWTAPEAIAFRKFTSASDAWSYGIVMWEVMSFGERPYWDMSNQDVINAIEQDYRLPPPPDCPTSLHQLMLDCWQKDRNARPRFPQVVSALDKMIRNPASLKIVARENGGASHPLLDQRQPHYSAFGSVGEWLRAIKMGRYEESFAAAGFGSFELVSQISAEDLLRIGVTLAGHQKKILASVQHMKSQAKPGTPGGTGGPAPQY

[12] = target: T5, Ephrin type-B receptor 4 (Homo sapiens); settings: at 10 µM
[13] = target: Receptor tyrosine-protein kinase erbB-4 (Homo sapiens) (UniProt Q15303); settings: at 1 µM
Receptor tyrosine-protein kinase erbB-4 (Homo sapiens), sequence (Q15303 whole entry): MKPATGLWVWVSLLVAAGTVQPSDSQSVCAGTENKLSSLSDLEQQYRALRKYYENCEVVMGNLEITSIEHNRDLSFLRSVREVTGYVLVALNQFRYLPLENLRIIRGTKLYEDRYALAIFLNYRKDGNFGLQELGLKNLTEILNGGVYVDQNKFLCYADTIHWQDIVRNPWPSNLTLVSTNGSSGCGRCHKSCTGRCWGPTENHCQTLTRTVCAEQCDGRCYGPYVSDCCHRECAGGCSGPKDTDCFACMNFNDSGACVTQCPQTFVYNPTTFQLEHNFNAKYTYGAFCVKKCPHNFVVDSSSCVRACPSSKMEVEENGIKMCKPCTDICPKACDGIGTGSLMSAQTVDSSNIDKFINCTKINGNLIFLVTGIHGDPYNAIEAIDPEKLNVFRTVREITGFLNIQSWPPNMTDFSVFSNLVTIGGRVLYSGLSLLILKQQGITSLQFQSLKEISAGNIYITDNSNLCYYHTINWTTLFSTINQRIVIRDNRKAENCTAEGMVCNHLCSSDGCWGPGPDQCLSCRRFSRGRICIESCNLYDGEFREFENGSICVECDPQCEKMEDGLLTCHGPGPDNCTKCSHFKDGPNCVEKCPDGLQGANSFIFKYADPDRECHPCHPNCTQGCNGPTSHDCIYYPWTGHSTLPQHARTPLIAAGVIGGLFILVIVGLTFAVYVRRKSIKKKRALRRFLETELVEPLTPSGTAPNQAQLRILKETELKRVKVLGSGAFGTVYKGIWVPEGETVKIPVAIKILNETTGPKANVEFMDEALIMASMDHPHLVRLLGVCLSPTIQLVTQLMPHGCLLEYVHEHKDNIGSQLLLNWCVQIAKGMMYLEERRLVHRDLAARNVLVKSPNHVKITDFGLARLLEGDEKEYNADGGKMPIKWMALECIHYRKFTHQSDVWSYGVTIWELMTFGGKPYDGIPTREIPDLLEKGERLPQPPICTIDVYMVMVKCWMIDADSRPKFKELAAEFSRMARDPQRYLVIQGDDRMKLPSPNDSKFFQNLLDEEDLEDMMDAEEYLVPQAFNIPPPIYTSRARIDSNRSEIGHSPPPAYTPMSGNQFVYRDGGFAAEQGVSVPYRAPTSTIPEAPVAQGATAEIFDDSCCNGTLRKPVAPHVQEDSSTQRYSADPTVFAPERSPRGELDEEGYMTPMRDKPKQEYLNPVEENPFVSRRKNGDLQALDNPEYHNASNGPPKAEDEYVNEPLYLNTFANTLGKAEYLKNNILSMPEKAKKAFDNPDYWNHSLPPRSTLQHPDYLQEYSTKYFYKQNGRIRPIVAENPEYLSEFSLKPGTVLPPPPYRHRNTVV

[14] = target: Receptor tyrosine-protein kinase erbB-4 (Homo sapiens) (UniProt Q15303); settings: at 10 µM
[15] = target: Focal adhesion kinase 1 (Homo sapiens) (UniProt Q05397); settings: at 1 µM
Focal adhesion kinase 1 (Homo sapiens), sequence (Q05397 2-1052 limits assumed): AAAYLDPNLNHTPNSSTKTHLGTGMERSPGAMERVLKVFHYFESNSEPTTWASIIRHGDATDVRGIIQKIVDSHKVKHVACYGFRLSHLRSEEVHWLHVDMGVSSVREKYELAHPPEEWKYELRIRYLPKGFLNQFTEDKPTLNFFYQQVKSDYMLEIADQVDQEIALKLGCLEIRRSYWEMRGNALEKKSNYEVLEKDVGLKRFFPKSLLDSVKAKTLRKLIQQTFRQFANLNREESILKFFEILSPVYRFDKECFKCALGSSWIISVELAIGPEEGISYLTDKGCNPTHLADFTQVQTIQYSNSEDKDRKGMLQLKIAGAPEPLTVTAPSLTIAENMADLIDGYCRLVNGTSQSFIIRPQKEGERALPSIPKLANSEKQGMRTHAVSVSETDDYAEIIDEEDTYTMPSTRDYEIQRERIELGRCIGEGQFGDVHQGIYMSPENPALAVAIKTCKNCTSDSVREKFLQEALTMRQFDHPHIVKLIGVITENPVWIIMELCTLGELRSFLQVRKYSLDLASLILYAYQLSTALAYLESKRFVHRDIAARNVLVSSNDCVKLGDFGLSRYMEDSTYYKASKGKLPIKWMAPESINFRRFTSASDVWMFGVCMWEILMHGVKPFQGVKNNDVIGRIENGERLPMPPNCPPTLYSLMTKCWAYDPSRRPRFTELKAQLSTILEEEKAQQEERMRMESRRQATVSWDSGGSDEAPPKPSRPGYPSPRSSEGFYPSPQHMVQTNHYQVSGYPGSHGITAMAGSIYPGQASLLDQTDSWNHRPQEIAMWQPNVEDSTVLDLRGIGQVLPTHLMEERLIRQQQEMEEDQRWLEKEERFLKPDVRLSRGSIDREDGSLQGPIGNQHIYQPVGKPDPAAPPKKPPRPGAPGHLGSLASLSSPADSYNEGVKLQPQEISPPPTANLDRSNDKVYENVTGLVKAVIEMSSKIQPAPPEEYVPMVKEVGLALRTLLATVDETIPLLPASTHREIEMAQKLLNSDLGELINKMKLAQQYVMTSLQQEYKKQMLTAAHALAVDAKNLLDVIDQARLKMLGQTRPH

Q: What does the source list for `CN(C)S(=O)(=O)c1ccc2c(c1)/C(=C/c1cc3c([nH]1)CCCC3)C(=O)N2`?
A: residual activity [1]: 77%; residual activity [2]: 92%; residual activity [3]: 94%; residual activity [4]: 79%; residual activity [5]: 96%; residual activity [6]: 85%; residual activity [7]: 73%; residual activity [8]: 64%; residual activity [9]: 120% (inactive); residual activity [10]: 94%; residual activity [11]: 70%; residual activity [12]: 69%; residual activity [13]: 88%; residual activity [14]: 82%; residual activity [15]: 21%
